Data as given in PubChem BioAssay AID1347421 (Sanford-Burnham Center for Chemical Genomics, 2020).
Over roughly 1,500 compounds, “activity” has its median near 2; the lowest 2% begin near -18. This excerpt belongs to a sample that is enriched for the lowest values. Activity calls are given as the source filed them.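 The calls were made as follows: active = inhibition of at least 40% at 10 µM; inconclusive = no clear call, values can overlap the other calls; inactive = the rest.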

Target: Sulfhydryl oxidase 1 (Homo sapiens) (UniProt O00391)
Assay: QSOX1 enzyme inhibitors, confirmation, biochemical, ROS-Glo luminescence, single concentration (AID 1347421);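 also: 0% = DMSO wells with enzyme and 100% = wells lacking QSOX1 enzyme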
Settings: recombinant hQSOX1, RNase A substrate, ROS-Glo H2O2 luminescence; at 10 µM

Sulfhydryl oxidase 1 (Homo sapiens), sequence (O00391 whole entry, looked up): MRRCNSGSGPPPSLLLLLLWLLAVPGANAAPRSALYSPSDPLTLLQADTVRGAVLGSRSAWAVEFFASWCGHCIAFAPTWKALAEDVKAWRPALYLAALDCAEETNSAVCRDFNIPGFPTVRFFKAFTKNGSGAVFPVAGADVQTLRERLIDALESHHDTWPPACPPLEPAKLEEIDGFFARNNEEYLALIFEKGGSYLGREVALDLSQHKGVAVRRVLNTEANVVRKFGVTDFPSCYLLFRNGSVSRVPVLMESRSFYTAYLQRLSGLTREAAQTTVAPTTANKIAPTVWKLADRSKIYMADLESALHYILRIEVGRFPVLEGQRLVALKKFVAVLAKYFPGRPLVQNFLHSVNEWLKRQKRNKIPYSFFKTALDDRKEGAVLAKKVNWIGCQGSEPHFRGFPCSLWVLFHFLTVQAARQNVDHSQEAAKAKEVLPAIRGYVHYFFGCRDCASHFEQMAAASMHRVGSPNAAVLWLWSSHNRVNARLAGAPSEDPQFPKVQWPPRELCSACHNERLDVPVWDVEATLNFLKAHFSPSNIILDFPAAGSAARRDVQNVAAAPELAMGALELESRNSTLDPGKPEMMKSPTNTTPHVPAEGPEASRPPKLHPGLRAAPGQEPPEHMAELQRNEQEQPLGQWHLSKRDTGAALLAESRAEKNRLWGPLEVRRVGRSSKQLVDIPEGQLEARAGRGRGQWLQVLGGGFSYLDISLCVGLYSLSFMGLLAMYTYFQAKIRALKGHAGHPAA

Row | SMILES | activity
1 | CC(NC(=O)CSc1nc(O)cc(=O)[nH]1)c1ccccc1 (stereo not given) | -17.8% (inactive)
2 | CN(CCc1ccccn1)c1ncccc1CNC1CSCCSC1 | -4% (inactive)
3 | COc1ccc(C(C)(C)NC(=O)C2CCC(=O)N(Cc3ccccc3F)C2)cc1OC (stereo not given) | -0.6% (inactive)
4 | CCn1c(CN2CCCC2)nc2ccccc21 | -5.8% (inactive)
5 | O=C(Cc1ccccc1F)Nc1ccc2c(c1)CN(Cc1ccoc1)CC2 | -1.9% (inactive)
6 | Cc1nc(C)c(CN2C[C@H]3OC(=O)N(CCCc4ccc(F)cc4)[C@H]3C2)nc1C | 8.2%
7 | OC(COc1ccccc1CNCCc1ccccn1)CN1CCSCC1 (stereo not given) | 5.9%
8 | Cc1nc(SCC(=O)N2CCN(c3ccccc3)CC2)nc2c1CCCC2 | -19.5% (inactive)
9 | OC(COc1ccccc1CNCCc1cnccn1)CN1CCSCC1 (stereo not given) | 7.9%
10 | Cc1cccc(S(=O)(=O)NCC2CCN(c3cnn(C)c(=O)c3)C2)c1 (stereo not given) | 5.8%
11 | COc1ccc(N2CCN(C3CCCN(Cc4nc5ccccc5nc4C)C3)CC2)cc1 (stereo not given) | 7.9%
12 | Cc1cc(C)c(C(=O)N2CCCC(CCC(=O)N(C)CCc3ccccn3)C2)c(=O)[nH]1 (stereo not given) | 7.3%
13 | CCC1=[C+]c2c(nc(C)nc2N2CCOCC2)S1 | -20.3% (inactive)
14 | Cc1cc(Oc2ccccc2)nc(Oc2ccc(=O)n(-c3ccccc3)n2)n1 | -9.1% (inactive)
15 | COc1cccc(CC2CN(C3CCSCC3)CCO2)c1 (stereo not given) | 10.9%
16 | Cc1nc(CC(=O)N2CCCC(CCC(=O)N3CCN(c4ccccn4)CC3)C2)cs1 (stereo not given) | -2.5% (inactive)
17 | NC(=O)C1CCCN(Cc2cn(-c3ccccc3)nc2-c2ccc3c(c2)OCO3)C1 (stereo not given) | -1.5% (inactive)
18 | CC(=O)Nc1ccc(S(=O)(=O)N2CCN(C(=O)N3CCCCCC3)CC2)cc1 | -1.3% (inactive)
19 | c1ccc(CNc2ccc(NCc3ccccc3)nn2)cc1 | -8.7% (inactive)
20 | COc1cccc(CN2CCCC(NCc3ccc4nonc4c3)C2)c1 (stereo not given) | -3.2% (inactive)
21 | O=C(CCC1CCCN(Cc2ccccn2)C1)N1CCN(Cc2ccccc2)CC1 (stereo not given) | -0.9% (inactive)
22 | O=C1N(CC2CC2)CCCC12CCN(Cc1cccc(-n3cccn3)c1)C2 (stereo not given) | -0.7% (inactive)
23 | CC(C)C(=O)N1CCN(c2ccc(NC(=O)c3ccccn3)cc2)CC1 | 7.7%
24 | O=C1CN(c2nc3nonc3nc2NC2CCCC2)CCN1C1CCCC1 | -1.2% (inactive)
25 | COc1ccc(CNCCn2cccn2)c(OCC(O)CN2CCCC2)c1 (stereo not given) | 1.2%
26 | CCN(CC)C(=O)N(CC)Cc1ccccc1 | -0.2% (inactive)
27 | O=C(C1CCCO1)N1CCc2[nH]nc(-c3ccc(C(F)(F)F)cc3)c2C1 (stereo not given) | -2.9% (inactive)

Row | SMILES | activity
28 | O=C(Cn1ccnc1)N(CC1CCN(C2Cc3ccccc3C2)CC1)CC1CCCO1 (stereo not given) | 7.8%
29 | CCn1c(C2CCCO2)nc2ccccc21 (stereo not given) | -18.1% (inactive)
30 | O=C(Nc1ccccc1)N1CCN(c2nsc3ccccc23)CC1 | -22.1% (inactive)
31 | CC(C)CCCC1CN(C2CCN(Cc3ccccn3)CC2)CCO1 (stereo not given) | 5.9%
32 | O=C1COc2ccc(S(=O)(=O)N3CCc4ccccc43)cc2N1 | 2.6%
33 | Cc1cnc(C)c(N2C[C@H]3OC(=O)N(C4CCCC4)[C@H]3C2)n1 | 7.1%
34 | c1ccc(Cc2nn3c(-c4ccco4)nnc3s2)cc1 | -5.1% (inactive)
35 | O=C(NCCc1ccc(Cl)cc1)c1cccc(-n2cnnc2)c1 | -1% (inactive)
36 | O=C1CCC(C(=O)N2CCC3(C=Cc4ccccc43)CC2)CN1CCc1ccccn1 (stereo not given) | 3.8%
37 | Cc1occc1-c1nnc2sc(CCc3ccccc3)nn12 | -18.1% (inactive)
38 | COC(=O)C1CCCCN1C(=O)c1ccc2oc(C(C)C)nc2c1 (stereo not given) | 4.4%
39 | CC(C)CCCC1CN(C(=O)c2ccc(N3CCN(C)CC3)cc2)CCO1 (stereo not given) | 6.6%
40 | CC(C)OCCNC(=O)c1cc(COc2cccc3cccnc23)on1 | 2.2%
41 | CCOC(=O)N1CCC(N2CCOC(CC3CCCCC3)C2)CC1 (stereo not given) | 6.1%
42 | c1ccc(-c2noc(CN3CCN(Cc4ccc5c(c4)OCO5)CC3)n2)cc1 | 7.5%
43 | CCC1=[C+]c2c(NCc3cccnc3)nc(C)nc2S1 | -5.8% (inactive)
44 | C=CCCC(=O)N1CCC2(CCCN(Cc3ccc(F)c(F)c3)C2=O)C1 (stereo not given) | -1.3% (inactive)
45 | Cn1nc(C(=O)N2CCc3ccccc32)c2ccccc2c1=O | -5.3% (inactive)
46 | CSc1ncc(CN2CCCC(C(=O)c3cccc(OC(C)C)c3)C2)cn1 (stereo not given) | 8.6%
47 | Cc1ccc(S(=O)(=O)NC2CCCCC2)cc1C(N)=O | -20.3% (inactive)
48 | CCn1c(SCC(=O)N2CCCCCC2)nc2ccccc21 | -11.6% (inactive)
49 | COc1ccc(NC(=O)NC2CC(=O)N(CC(C)(C)C)C2)c(OC)c1 (stereo not given) | -1.6% (inactive)
50 | CSCc1ccc(C(=O)N2CCC3(CCCN(CC(C)(C)C)C3)C2)o1 (stereo not given) | -0.7% (inactive)
51 | C=CCn1nnnc1NCc1ccc(F)cc1 | 7.4%
52 | c1ccc(CCCc2nn3c(-c4cccnc4)nnc3s2)cc1 | 3%
53 | CC(=O)Oc1ccc(/C=C/c2ccc3ccccc3n2)cc1Cl | 55.2% (active)
54 | CCOc1ccc(Cl)cc1S(=O)(=O)NC(C)C | 3.5%

Row | SMILES | activity
55 | O=C(Nc1ccccc1N1CCN(C(=O)c2ccc(Cl)cc2)CC1)c1ccco1 | 0.8%
56 | CC(=O)n1nc(NCc2ccccc2)nc1NCc1ccccc1 | -22% (inactive)
57 | Cc1ccc(NC(=O)c2cc(C)c(C)o2)cc1C | -0.4% (inactive)
58 | Cc1ccc(S(=O)(=O)N2CCC(C(=O)N3CCN(c4ccccn4)CC3)CC2)cc1 | -18.7% (inactive)
59 | CC(=O)c1cccc(OCc2cc(C(=O)N(CC3CC3)CC3CCCO3)no2)c1 (stereo not given) | 0.5%
60 | CN(CCOc1ccccc1)Cc1nc(-c2ccccn2)no1 | 3.2%
61 | O=C(Nc1cccc(-n2cccn2)c1)C1CCCN1Cc1cnc[nH]1 (stereo not given) | -25.6% (inactive)
62 | CN(Cc1cccs1)C(=O)c1ccc(OC2CCN(S(C)(=O)=O)CC2)c(Cl)c1 | 12.2%
63 | C=CCn1cc(CNC2CC(=O)N(Cc3cccc(F)c3)C2)c(C)n1 (stereo not given) | -1.3% (inactive)
64 | O=C(Nc1cccc(-n2cnnn2)c1)C1CCCN1CCCC(F)(F)F (stereo not given) | -2.9% (inactive)
65 | COc1ccc(F)cc1S(=O)(=O)NC(C)C | -2% (inactive)
66 | CC(C)Oc1cccc(NC(=O)Nc2ccccc2)c1 | 6.3%
67 | O=C(NCCCn1nnc2ccccc21)C1CCC(=O)N(CCN2CCOCC2)C1 (stereo not given) | -0.4% (inactive)
68 | CC(C)Oc1cccc(C(=O)Nc2ccc3[nH]c(=O)[nH]c3c2)c1 | 5.2%
69 | O=C(NCC(O)CO)c1ccc(OC2CCN(CCc3ccccc3)CC2)cc1 (stereo not given) | -0.6% (inactive)
70 | COc1cc(CNCc2ccc(F)cc2)ccc1OCC(O)CN1CCOCC1 (stereo not given) | 2.4%
71 | O=C(O)c1cn(CCOc2ccccc2)c2ccccc12 | -13.2% (inactive)
72 | COc1ccc(C(N)=O)cc1S(=O)(=O)NC(C)C | -19.1% (inactive)
73 | COCCn1c(CN(C)Cc2cccnc2)cnc1S(=O)(=O)CC(C)(C)C | 7.7%
74 | COc1cccc(CN2CCNC(=O)C2CC(=O)NC2CCCCCCC2)c1 (stereo not given) | 2.4%
75 | CCN(CC)C(=O)C1CCCN(Cc2nc(-c3ccc(Cl)cc3)oc2C)C1 (stereo not given) | 4.3%
76 | CSc1ncc(Cl)c(C(=O)Nc2ccc(Br)cc2)n1 | -12.9% (inactive)
77 | O=C(CCN1CCCO1)N1CCCC(N2CCN(c3cccc(C(F)(F)F)c3)CC2)C1 (stereo not given) | -0.1% (inactive)
78 | O=C(NCCCOc1cccnc1)C1CCC(=O)N(CCCc2ccccc2)C1 (stereo not given) | 12.4%
79 | Cc1nonc1CC(=O)N1CCC(CCC(=O)N2CCN(c3ccccc3)CC2)CC1 | 11.2%
80 | Cc1ccc(S(=O)(=O)N2CCN(c3ccccc3)CC2)cc1C(N)=O | 1.7%
81 | COc1ccc(CNCCc2scnc2C)cc1OCC(O)CN(C)C(C)C (stereo not given) | 7.8%

Row | SMILES | activity
82 | O=C1N(CC2CCCCC2)CCCC1(O)CN1CCCOCC1 (stereo not given) | 4.1%
83 | O=C(NC(=O)N1CCCCCC1)c1ccc(Cl)cc1 | -10.3% (inactive)
84 | CN(C)C(=O)Nc1ccc2c(c1)CCC2 | -6.3% (inactive)
85 | COc1cccc(C(=O)C2CCCN(Cc3ccc4cccc(F)c4n3)C2)c1 (stereo not given) | -23.5% (inactive)
86 | CN(Cc1n[nH]c2c1CCCCC2)CC1(c2cccc(F)c2)CCOC1 (stereo not given) | 4%
87 | Cc1nc2sccn2c1C(=O)N1CCCC(N(C)Cc2ccccc2)C1 (stereo not given) | -0.3% (inactive)
88 | COCCN1CCC(CN(Cc2ccncc2)Cc2csc(C(C)=O)c2)CC1 | -7.9% (inactive)
89 | CCOC(=O)C1CCN(C(=O)CCc2ccc(OC)cc2)CC1 | -2% (inactive)
90 | O=C(Nc1ccc2c(c1)OCCO2)c1ccc(=O)[nH]n1 | -1.3% (inactive)
91 | O=C(NCc1ccccc1)N1CCN(CCO)CC1 | 2.5%
92 | CC(C)Oc1cccc(NC(=O)c2ccccc2Cl)c1 | -28.9% (inactive)
93 | O=C(CC1C(=O)NCCN1Cc1ccccn1)NC1C2CC3CC(C2)CC1C3 (stereo not given) | -4.8% (inactive)
94 | CC1CCN(Cc2nnnn2CCCC(=O)N(C)CCC(O)c2ccccc2)CC1 (stereo not given) | 7.2%
95 | CCN1CCN(CC(O)COc2cccc(CNCCCSC)c2)CC1 (stereo not given) | 9.1%
96 | CCCn1cc(CN2CCOC(CCc3ccccc3)C2)c(C)n1 (stereo not given) | -1.5% (inactive)
97 | COc1ccc(C(=O)C2CCCN(Cc3ccc4cc(F)ccc4n3)C2)cc1OC (stereo not given) | 1.1%
98 | CC(C)(C)NC(=O)CN1C(=O)CCC1=O | -0.4% (inactive)
99 | Cc1ccc(S(=O)(=O)CC(=O)N2CCN(c3ccccc3)CC2)cc1 | -17% (inactive)
100 | COc1ccc(F)c(CN2CCCC3(CCN(S(=O)(=O)N(C)C)C3)C2=O)c1 (stereo not given) | 0.3%
101 | CN1CCN(C(=O)CCC2CCCN(C(=O)Cc3ccc4c(c3)OCO4)C2)CC1 (stereo not given) | 0.8%
102 | CS(=O)(=O)c1cccc(S(=O)(=O)NC2CCCC2)c1 | 7%
103 | Cc1oc(-c2cccs2)nc1CN(C)C(C)c1cccs1 (stereo not given) | 2.7%
104 | COc1cccc(CN2CCCC3(CCN(Cc4ccccn4)C3)C2)c1OC (stereo not given) | 7.4%
105 | CCN(CC1CCCO1)C(=O)C1CCN(C2CCN(Cc3ccccc3C)CC2)CC1 (stereo not given) | 9.1%
